# Assay results from PubChem BioAssay AID720549 (National Center for Advancing Translational Sciences (NCATS), 2013).
# Results filed as inconclusive are left out. The source made the active and inactive calls. Calls follow the shape of the dose curve; as a rule, active = well fitted inhibition curve with a large enough effect; inconclusive = small, poorly fitted or top-dose-only effect; inactive = flat fitted curve, though single readings scatter.
# Target: RecQ-like DNA helicase BLM (Homo sapiens) (UniProt P54132)
# Test: qHTS for Inhibitors of Bloom's syndrome helicase (BLM): Helicase ATPase Orthogonal Confirmatory Assay for SAR
# Details: purified BLM helicase ATPase activity assay; series mostly up to 57.1 µM
# Excerpt: Human RecQ DNA helicases participate in maintenance of genome stability and DNA repair. While other types of helicases have been explored as targets for drug development, members of the RecQ family have remained less well characterized. Mutations of the Bloom helicase gene have been associated with the rare human genetic disease called Bloom syndrome. […] Moreover, identified inhibitors can be used in cells and animal models to examine the consequences of inhibition on the survival of cancer cells where it has been shown that BLM plays an important role.
# A fluorescence-based, biochemical assay in 1536 well format was developed to evaluate inhibition of BLM DNA unwinding activity. This assay was used to screen the MLPCN library. […] This luminescence assay employs a purified BLM enzyme and a single stranded BLM oligo substrate ([…]). For this assay increase in luminescence signal is greater than or equal to 700 RLU. […]
# Three microliter of reaction buffer (25mM Tris-HCl pH 8.0, 50mM NaCl, 2mM MgCl2, 1mM DTT, and 0.01% Tween- 20, and 2nM BLM enzyme) was dispensed into a 1536-well assay plates (Greiner, solid white medium-binding) via Aurora Discovery BioRAPTR Flying Reagent Dispenser (FRD). […] After 30 min at room temperature, the luminescence signal was detected using the ViewLux CCD imager. […]
# RecQ-like DNA helicase BLM (Homo sapiens), sequence (P54132 whole entry, looked up): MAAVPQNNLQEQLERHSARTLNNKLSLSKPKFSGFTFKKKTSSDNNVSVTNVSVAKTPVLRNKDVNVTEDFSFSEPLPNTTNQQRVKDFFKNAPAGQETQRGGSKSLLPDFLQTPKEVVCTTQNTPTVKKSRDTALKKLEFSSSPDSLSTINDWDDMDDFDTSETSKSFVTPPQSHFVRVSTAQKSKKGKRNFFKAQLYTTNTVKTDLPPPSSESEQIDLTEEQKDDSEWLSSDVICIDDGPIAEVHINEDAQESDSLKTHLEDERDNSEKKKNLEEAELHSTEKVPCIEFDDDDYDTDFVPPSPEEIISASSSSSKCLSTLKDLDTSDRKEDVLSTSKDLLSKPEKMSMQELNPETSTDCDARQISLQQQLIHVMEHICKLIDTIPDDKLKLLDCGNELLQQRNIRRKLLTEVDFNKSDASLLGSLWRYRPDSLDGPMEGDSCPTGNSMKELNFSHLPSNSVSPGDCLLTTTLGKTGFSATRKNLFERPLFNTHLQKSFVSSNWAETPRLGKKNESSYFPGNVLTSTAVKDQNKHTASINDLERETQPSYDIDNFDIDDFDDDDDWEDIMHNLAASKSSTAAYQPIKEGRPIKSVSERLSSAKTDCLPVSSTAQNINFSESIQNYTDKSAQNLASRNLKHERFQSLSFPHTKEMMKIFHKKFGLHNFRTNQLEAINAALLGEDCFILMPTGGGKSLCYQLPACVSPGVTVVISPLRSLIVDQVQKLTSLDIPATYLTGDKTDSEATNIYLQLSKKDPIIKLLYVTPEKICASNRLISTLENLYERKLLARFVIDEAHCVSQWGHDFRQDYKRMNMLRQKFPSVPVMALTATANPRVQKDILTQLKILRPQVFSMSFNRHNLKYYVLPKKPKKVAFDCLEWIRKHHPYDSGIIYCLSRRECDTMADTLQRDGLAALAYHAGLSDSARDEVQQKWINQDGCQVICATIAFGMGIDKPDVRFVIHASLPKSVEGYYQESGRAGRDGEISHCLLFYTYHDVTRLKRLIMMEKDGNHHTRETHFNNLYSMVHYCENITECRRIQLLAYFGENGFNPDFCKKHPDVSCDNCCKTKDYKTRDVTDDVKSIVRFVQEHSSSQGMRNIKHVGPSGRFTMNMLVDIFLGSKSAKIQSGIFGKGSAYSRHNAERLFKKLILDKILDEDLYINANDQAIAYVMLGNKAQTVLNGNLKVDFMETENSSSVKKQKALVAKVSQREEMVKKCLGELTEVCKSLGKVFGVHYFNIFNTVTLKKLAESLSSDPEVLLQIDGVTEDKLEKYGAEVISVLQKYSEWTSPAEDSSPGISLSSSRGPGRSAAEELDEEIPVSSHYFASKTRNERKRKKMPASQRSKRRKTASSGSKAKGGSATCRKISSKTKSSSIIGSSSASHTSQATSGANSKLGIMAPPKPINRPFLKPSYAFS
smiles,measurement,value
N#Cc1ccc(NC(=O)Nc2nnc(-c3ccncc3)s2)cc1C(F)(F)F,outcome,inactive
